Compound activity deposited in PubChem by National Center for Advancing Translational Sciences (NCATS).
LmPK inhibitor: qHTS Assay for Inhibitors of Leishmania Mexicana Pyruvate Kinase (LmPK). Q27686. purified LmPK, Kinase-Glo ATP luminescence, 1 h. Potency, µM (doses to about 57.5 µM), inactives show top-dose activity change, negative = inhibition, actives largely listed as inhibitors. actives 0.37% (n = 290,000); further: potency means the concentration at half of the fitted maximal effect; on the % scale 0 is the no-effect control and ±100 the full control effect
Target sequence (Q27686 whole entry, looked up): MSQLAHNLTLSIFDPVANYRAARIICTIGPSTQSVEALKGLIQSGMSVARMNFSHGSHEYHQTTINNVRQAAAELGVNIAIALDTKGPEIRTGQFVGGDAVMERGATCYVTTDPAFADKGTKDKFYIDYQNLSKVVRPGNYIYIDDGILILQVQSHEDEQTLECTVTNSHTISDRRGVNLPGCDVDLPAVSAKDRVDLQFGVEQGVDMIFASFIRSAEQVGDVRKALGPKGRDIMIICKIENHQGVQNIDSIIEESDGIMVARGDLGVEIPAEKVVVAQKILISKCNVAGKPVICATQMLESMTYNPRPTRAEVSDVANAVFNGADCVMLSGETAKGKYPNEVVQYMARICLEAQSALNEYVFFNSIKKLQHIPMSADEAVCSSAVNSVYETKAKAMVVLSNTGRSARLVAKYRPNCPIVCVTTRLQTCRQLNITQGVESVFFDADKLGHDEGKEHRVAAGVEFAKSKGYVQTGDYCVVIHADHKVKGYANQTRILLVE
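Kinase-Glo luminescence read after 1 h RT reaction of 0.1 nM LmPK with 0.5 mM PEP and 0.1 mM ADP. Activity scaled between uninhibited and enzyme-free controls.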
Shiga inhibitor: A qHTS for Small Molecule Inhibitors of Shiga Toxin; inhibition, % at 38.7 µM; AID 2315, 2010; Vero cells, Shiga toxin protein synthesis inhibition reporter; actives 9.2% (n = 290,000); in the data active means inhibition mostly above about 28%, no sharp cut-off; inactive means mostly below about 43%; further: 0% is about no effect
Pf growth 96h: Primary qHTS for delayed death inhibitors of the malarial parasite plastid, 96 hour incubation; actives 6.9% (n = 320,000); Potency, µM (highest dose often 28.7 µM), without a hit: top-dose activity change, negative = inhibition, actives largely listed as inhibitors; P. falciparum luciferase reporter growth, 96 h; further: potency means the concentration at half of the fitted maximal effect; on the % scale 0 is the no-effect control and ±100 the full control effect
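Luminescence readout: decreased luciferase signal marks inhibited growth of reporter-expressing P. falciparum in infected red cells (2% hematocrit, 0.05% parasitemia final), exposed to compound two generations (96 h, 37 C, 5% CO2).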
CHX counter: Cycloheximide Counterscreen for Small Molecule Inhibitors of Shiga Toxin | AID 2314, 2010 | actives 12% (n = 300,000) | max response, % | cell reporter, cycloheximide protein synthesis inhibition counterscreen; in the data active means max response mostly above about 13%, no sharp cut-off; inactive means mostly below about 14%; further: read at 38.3 µM for the half of the compounds with a filed dose; 0% is about no effect
Pf growth 48h: Primary qHTS for delayed death inhibitors of the malarial parasite plastid, 48 hour incubation. P. falciparum luciferase growth in erythrocytes, 48 h. Potency, µM (highest dose often 28.7 µM), without a hit: top-dose activity change, negative = inhibition, actives largely listed as inhibitors. actives 5.9% (n = 310,000); further: potency means the concentration at half of the fitted maximal effect; on the % scale 0 is the no-effect control and ±100 the full control effect
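Read-out is firefly luciferase luminescence from an integrated reporter in P. falciparum, so falling signal marks reduced parasite growth. Infected erythrocytes were at 2% hematocrit and 0.1% parasitemia (final) in Albumax-supplemented RPMI 1640.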
Starred values were filed as active, the others as inactive; ? = inconclusive; / = not tested or not shown; ! = not confirmed by another sample; [ ] = another dose, or the depositor's remark. The list is not random: actives were taken first. Their share in the collection is about 22%. Unless noted, the call rests on the fitted dose curve; in most records, active means well fitted inhibition curve with a large enough effect; inconclusive means small, poorly fitted or top-dose-only effect, or another doubt; inactive means no such curve, though single readings can be large or run the other way.

SMILES | LmPK inhibitor | Shiga inhibitor | Pf growth 96h | CHX counter | Pf growth 48h
CC(C)CC1NC(=S)N(Cc2ccccc2)C1=O (stereo not given) | -0.8% | 21.4 | 9.28µM* | -2.8 | ?
Cc1c(CCO)c(=O)[nH]n1S(=O)(=O)c1ccc(F)cc1 | -7.1% | 14.8 | 44.5% | -2.9 | 5.1%
COc1ccc(NC(=O)c2cc(S(=O)(=O)N3CCc4ccccc43)cn2C)cc1 | -3.9% | 28.2* | -10.3% | 14.3* | 9.28µM*
Cc1ccc(-c2c[n+](CC(=O)OCc3ccccc3)c3n2CCC3)cc1 | -3.0% | -2.7 | 15.8% | -2.0 | 20.1%
CSc1nccc(N2CCN(c3ccc(F)cc3)CC2)n1 | 4.4% | 24.8 | 11.7µM* | 1.6 | ?
CCCn1cnc2cc(NC(=O)c3ccco3)ccc21 | -0.7% | 79.6* | 44.9% | 62.6* | 24.8%
N#Cc1ccc(-c2csc(NC(=O)c3ccc(S(=O)(=O)N4CCc5ccccc5C4)cc3)n2)cc1 | 1.9% | -12.6 | -12.6% | -2.0 | 20.6%
Cc1ccc(OCC(=O)N2CCN(C)CC2)c(Br)c1 | -3.3% | 93.3* | 140.1% | 21.4* | 44.9%
Cc1cc(C)c[n+](C2=C([O-])c3ccccc3C(=O)/C2=N\S(=O)(=O)c2cccs2)c1 | 4.0% | -1.2 | ? | -0.8 | 1.85µM*
O=C(NC1CC1)c1ccc(CSCc2cccc(F)c2)o1 | 1.8% | 35.1 | -8.7% | 11.2* | /
CC1=C(C#N)C(c2ccc(O)cc2)C2=C(CCCC2=O)N1 (stereo not given) | 0.1% | -18.8 | 25.7% | 0.4 | -0.2%
CCN1CCN(c2cc(C)c3cc(NC(=O)c4cc(OC)cc(OC)c4)ccc3n2)CC1 | 4.4% | 63.6* | ? | 18.5* | ?
Cc1ccc(C)n1-c1ccc(C(=O)NN)cc1 | 0.0% | -1.2 | 0.0% | 8.9 | ?
CCOc1ccc(C2C(C(=O)c3ccco3)=C(O)C(=O)N2CCCn2ccnc2)cc1OCC (stereo not given) | 6.4% | -2.8 | ? | -4.2 | 6.9%
CCN=C1S/C(=C\c2cn(CC)c3ccccc23)C(=O)N1CC | -2.2% | 13.5 | ? | -2.4 | ?
Cn1c(=O)[nH]c(=O)c2c1nc(CN1CCN(c3cccc(Cl)c3)CC1)n2CCCc1ccccc1 | 2.8% | -6.3 | 13.3% | -1.7 | 9.28µM*
CN(C)CCCOC(=O)C1c2ccccc2Oc2ccccc21 | -1.9% | -9.2 | 0.6% | -3.6 | -6.9%
Cc1ccc(-n2nc3c(c2NC(=O)c2ccc(S(=O)(=O)N4CCOCC4)cc2)CSC3)c(C)c1 | 2.0% | 9.2 | -21.7% | 9.4 | 5.86µM*
O=C(NC1CC1)c1cccc(Nc2ccc(-c3ccc4c(c3)OCCO4)nn2)c1 | -15.1% | 55.3* | 12.6%[5.75 µM] | 30.9* | ?
CC1=Nc2cc(Cl)ccc2Oc2ccccc21 | 3.6% | -3.5 | 2.08µM* | 1.5 | 15.4%
O=C(O)Cn1c(=O)c(-c2ccccc2)nc2ccccc21 | -5.6% | -3.5 | 7.38µM* | 4.0 | 12.7%
COCCC(=O)NC1CCCc2c1cnn2-c1cccc(C)c1C (stereo not given) | 1.4% | -3.8 | 0.0% | -1.1 | 0.2%
CCOC(=O)c1c(NC(=O)OC)sc(C(=O)N(CC)CC)c1C | -0.2% | -6.5 | ? | -1.3 | 5.86µM*
CN(C)C(CN=C1NS(=O)(=O)c2ccccc21)c1ccco1 (stereo not given) | -1.5% | -9.6 | 18.3% | -2.6 | 0.5%
CN1CCN(c2nc3c(c(=O)[nH]c(=O)n3C)n2Cc2ccccc2)CC1 | -4.4% | -8.0 | 0.586µM* | -4.5 | 5.3%
SMILES | LmPK inhibitor | Shiga inhibitor | Pf growth 96h | CHX counter | Pf growth 48h
C=CCNC(=O)C1CC(=O)N(c2ccc(OCc3ccccc3Cl)cc2)C1 (stereo not given) | -13.4% | 33.2* | ? | 33.3* | 36.6%
Cc1occc1C(=O)N=Nc1c(O)n(C)c2ccccc12 | -19.5% | 58.2* | 332.7% | 35.8* | 235.7%
CC(=O)c1cccc(NC(=O)COC(=O)CCC(=O)c2cccs2)c1 | / | / | ? | / | 47.1%
O=C(Nc1cc2c(cc1C(=O)O)OCCCO2)c1ccc(C(F)(F)F)cc1 | -3.2% | 76.2* | 196.2% | 43.5* | 118.0%
CSc1ccc(-c2nc(CSCC(=O)NC3CC3)c(C)o2)cc1 | 1.2% | 26.9* | 10.5% | 19.7* | -15.1%
CCOC(=O)Cn1c(S(=O)(=O)Cc2ccccc2Cl)nc(-c2ccccc2)c1-c1ccccc1 | 7.8% | 7.5 | 2.62µM* | 0.9 | 9.28µM*
N#CC1=C(N)SC(N)=C(C#N)C1c1ccc(C(F)(F)F)cc1 | 3.7% | 6.2 | 9.28µM* | -2.2 | -24.2%
CN(C)c1ccc(C(=O)OCC(=O)NC2CCCCCC2)cc1 | 2.1% | -11.4 | 9.5% | 0.3 | 4.5%
COc1ccccc1OCC(=O)NNc1c2ccccc2nc2ccccc12 | 3.4% | 13.6 | 1.6% | 4.7 | 4.15µM*
Cc1ccc(NC(=O)Nc2cccc(F)c2)nc1 | -7.7% | 21.3 | ? | 26.2* | 139.8%
CC(NC(=O)COC(=O)c1ccco1)c1ccccc1 (stereo not given) | 0.8% | -5.9 | 11.4% | 0.3 | /
CC1(C)Cc2c(ccc3ccccc23)C(c2cc3ccccc3oc2=O)=N1 | 2.7% | -8.3 | 10.4µM* | -3.9 | ?
COc1cc(S(=O)(=O)NCC2CCCO2)ccc1Br (stereo not given) | 8.7% | -13.2 | 37.4% | -4.8 | /
CN(C)Cc1c(C(=O)N/N=C/c2cccs2)nnn1-c1nonc1N | -5.1% | -16.6 | 5.0% | -0.9 | 10.7%
Cc1ccsc1/C=N/NC(=O)c1cc(-c2ccncc2)nc2ccccc12 | -0.3% | -2.8 | ? | -1.1 | ?
Cc1cc(OCC(=O)N2CCc3ccccc3C2)c(C)cc1Br | 4.7% | 40.5* | 7.2% | 26.6* | -6.6%
CCC1CCCCN1C(=O)c1cc(COc2ccc(-n3cncn3)cc2)on1 (stereo not given) | -5.8% | 12.2 | 1.3% | -3.7 | 25.0%
c1ccc(OCCCCN2CCCCC2)cc1 | -0.5% | -1.9 | 27.1% | -1.8 | -0.8%
CCC(c1nnnn1Cc1ccccc1)N(Cc1ccco1)Cc1cc2cc(OC)ccc2[nH]c1=O (stereo not given) | 0.4% | -10.6 | -8.9% | -2.8 | ?
O=C(CN1CCCCCCC1)N/N=C/c1ccc(F)c(F)c1 | -0.3% | 29.7 | 64.7% | 2.2 | 6.8%
c1cncc(-c2nc(NCC3CCCO3)c3ccccc3n2)c1 (stereo not given) | -3.3% | -16.9 | ? | -4.7 | ?
O=c1cc(N2CCc3ccccc3C2)[nH]c(=O)n1-c1ccc(Br)cc1 | 0.1% | 12.3 | 7.38µM* | 1.4 | 20.7%
CCN(CC)CCCC(C)Nc1c2ccc(Cl)cc2nc2ccc(OC)cc12 (stereo not given) | 1.4% | -10.8 | / | -2.6 | /
COc1cc(CCNC(=O)CCCn2c(=O)c3cccn3c3cccnc32)cc(OC)c1OC | 5.3% | -10.9 | ? | -3.9 | -19.2%
CNC(=O)/C(=C\c1ccco1)NC(=O)c1ccco1 | 0.4% | -23.5 | 0.0% | 1.5 | 9.28µM*
COc1ccc(N(CCCN2C(=O)c3cccc4cccc(c34)C2=O)C(=O)c2ccncc2)cc1 | 5.1% | -14.7 | 1.47µM* | -1.4 | 2.33µM*
COc1ccc(-c2c[n+](CC(=O)c3cccs3)c3n2CCC3)cc1 | 0.9% | 14.5 | ? | 1.5 | 2.33µM*
CN(C)CCCN(C(=O)c1ccc(S(=O)(=O)N2CCc3ccccc3C2)cc1)c1nc2ccc(F)cc2s1 | 4.8% | -15.9 | ? | -7.4 | 13.1µM*
CC(=O)c1cccc(NC(=O)NC2CCCCC2)c1 | 7.7% | 16.7 | ? | 16.3 | /
